D3 ag – D3 dopamine receptor (human) agonism; P35462; D3R DiscoveRx beta-arrestin cells, luminescence, 90 min; max activation, %; 410,000 tested, 0.58% active; in the data active = max activation above about 30%; also: 0% is about no effect
Target sequence (P35462 whole entry, looked up): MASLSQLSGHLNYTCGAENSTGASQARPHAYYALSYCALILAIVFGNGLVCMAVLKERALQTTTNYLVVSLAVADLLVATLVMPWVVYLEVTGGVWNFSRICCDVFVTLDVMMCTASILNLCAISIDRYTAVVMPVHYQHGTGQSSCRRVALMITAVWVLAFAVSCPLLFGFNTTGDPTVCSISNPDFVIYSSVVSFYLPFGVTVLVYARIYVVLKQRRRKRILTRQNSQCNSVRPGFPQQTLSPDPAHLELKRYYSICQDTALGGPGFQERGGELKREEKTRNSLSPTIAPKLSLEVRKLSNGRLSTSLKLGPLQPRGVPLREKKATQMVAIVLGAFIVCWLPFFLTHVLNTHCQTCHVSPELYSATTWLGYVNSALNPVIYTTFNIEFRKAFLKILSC
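Agonist mode: compounds and dopamine controls were applied to plated cells for 90 min at 37 degrees C after an overnight attachment at 1500 cells/well. Luminescent read-out followed 30 - 60 minutes at room temperature with DiscoveRx detection reagent.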
GRP78 ERSR act – ER stress response induction in glioma; U87-MG GRP78 promoter luciferase reporter, 16 h; 420,000 tested, 0.02% active; Potency, µM, for the others: top-dose activation, usual class: activators; AID 602332; also: potency is read from the fitted curve at half-maximal effect; series mostly up to about 76 µM; % of control where 0% means no effect; nearly all actives have a fitted effect of over 35% in size
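Stably transfected U87-MG glioma cells carrying a GRP78-based luciferase sensor; 16 h compound incubation. Luminescence end-point read 10 min after Bright-Glo addition at room temperature.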
DRD3 antagonist – antagonists of human D3 dopamine receptor; D3R cells, DiscoveRx beta-arrestin luminescence, antagonist mode; stronger effect = lower value; max response, negative = inhibition, %; 360,000 tested, 2.5% active; AID 652054; in the data active = max response below about -50%; inconclusive = no clear call, values can overlap the other calls; also: % is scaled to controls: 0 for no effect and ±100 for the full control effect
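Cells plated overnight at 1500 cells/well, then exposed to library compounds with dopamine controls for 90 minutes at 37 degrees C. DiscoveRx reagent added for 30–60 minutes at room temperature; luminescence read, quantitative HTS format.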
Nrf2 activator – Nrf2 pathway activation | 410,000 tested, 0.31% active | Potency, µM (highest dose often 46.1 µM), inactives show top-dose activation, most hits filed as activators | AREc32 ARE-luciferase reporter (MCF7-derived line), luminescence, 24 h | AID 624171; also: potency is read from the fitted curve at half-maximal effect; % of control where 0% means no effect; nearly all actives have a fitted effect of over 65% in size
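ARE-driven firefly luciferase activity in AREc32 cells measured after a 24 hr compound exposure at 37 deg C, using Steady-Glo reagent and a 30 min room-temperature hold.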
* = called active by the depositor; u = inconclusive; x = not tested or not shown; ! = not active in a repeat; [ ] = dose if it differs, or a comment. Hits are enriched below; roughly 3% of the tested compounds scored in any of these assays. Unless noted, calls follow the shape of the dose curve; as a rule, active = well fitted curve in the direction sought with a large enough effect; inconclusive = small, poorly fitted or top-dose-only effect, or another doubt; inactive = no such curve, though single readings can be large; an effect the other way counts as inactive or inconclusive.

SMILES	D3 ag	GRP78 ERSR act	DRD3 antagonist	Nrf2 activator
CN(CC(=O)Nc1cc([N+](=O)[O-])ccc1Cl)Cc1ccc(Br)cc1	-15	-2%	-85*	6%
Cc1ccccc1-c1nnc(-c2cccs2)o1	6	5%	1	11µM*
CCC(C)(CC(=O)O)CC(=O)Nc1cc(C(F)(F)F)cc(C(F)(F)F)c1 (configuration not stated)	32*	-5%	17	0%
O=C1[C@H]2CCCC[C@H]2C(=O)N1CCCCN1CCN(c2nsc3ccccc23)CC1	-57	-2%	-116*	u
C[N+](C)(C)CC/C=C1/c2ccccc2CSc2ccccc21	-4	-5%	-10	0%
O=C(O)C1C2C=CC(C2)C1C(=O)NC1CCS(=O)(=O)C1 (configuration not stated)	6	-4%	-102*	0%
CCOC(=O)c1c(C)[nH]c(C(=O)OC(C(=O)N(C)C)c2ccccc2)c1C (configuration not stated)	x	-2%	x	x
COc1ccc(C(=O)NC(=S)NNC(=O)Cc2cccs2)cc1	1	0%	-67*	0%
CC(C)Cc1nc2cc(NS(=O)(=O)N(C)C)cc(C(=O)N3CCN(c4ccccc4)CC3)c2n1C	x	-2%	x	x
COc1ccc(CN2CCOc3ccc(CN4CCC(Oc5cccnc5)CC4)cc3C2)cc1	x	-3%	x	x
COc1ccccc1C1CN(CCNC(=O)c2ccc3c(c2)OCCO3)Cc2ccccc2O1 (configuration not stated)	x	-3%	x	x
OCCCCNCc1ccc(OCc2ccc(Cl)cc2)cc1	-14	5%	-18	9%
COc1ccccc1N1CCN(c2nc(CNC(=O)c3ccc4c(c3)OCO4)nc3ccccc23)CC1	x	-4%	x	x
O=C(Cn1[nH]c(=O)c2ccccc2c1=O)NC1CCCCCC1	0	10%	4	1%
COc1ccc2oc(-c3ccc(NC(=O)c4ccc(N5CCOCC5)c([N+](=O)[O-])c4)cc3)nc2c1	54*	1%	82	4%
Cc1cc(-n2c(SCC(=O)Nc3ccc(Br)cc3)nc3n[nH]c(C)c3c2=N)ccc1Cl	0	0%	-17	3%
C[C@@H](CO)NC(=O)[C@H]1O[C@@H](n2ccc(=O)[nH]c2=O)[C@H](O)[C@@H]1O	8	-6%	9	0%
CCOc1cc2[nH]c(=O)n(CCCN3CCN(c4ccc(OC)cc4)CC3)c(=O)c2cc1OCC	-9	6%	u	0%
COc1ccc(OC)c2c(=S)c3ccccc3[nH]c12	x	-3%	x	x
c1ccc(-c2nnc(SCCC3OCCCO3)o2)cc1	103*	-12%	13	0%
CCc1ccc(C2CC(=O)Nc3c2c(=O)n(C)c2ncnn32)cc1 (configuration not stated)	-12	-5%	x	-1%
Cn1c(=O)n(Cc2ccccc2)c(=O)c2c1nc1n2CCCN1C1CCCCC1	1	-5%	-10	0%
CN1C(CC(=O)c2ccccc2)CCCC1CC(O)c1ccccc1 (configuration not stated)	-46	-6%	-80*	0%
O=c1oc2ccccc2cc1-c1nc2c(s1)CCc1ccccc1-2	1	-3%	11	4µM*
COc1ccc(CN2CC[C@H]3C=CCc4cccc(c43)C2)cc1	-34	-2%	-103*	1%
SMILES	D3 ag	GRP78 ERSR act	DRD3 antagonist	Nrf2 activator
COc1cc(NC(=O)CCc2c(C)nn(-c3ccc(N4CCCCC4)nn3)c2C)cc(OC)c1OC	73*	1%	x	6%
O=C(COc1ccccc1)NC1CCN(Cc2ccccc2)CC1	-59	-5%	u	0%
COc1ccc(Cl)cc1C(=O)O/N=C(\N)c1ccncc1	9	6%	3	4µM*
COc1ccccc1N1CCN(CCN(C(=O)c2ccc(F)cc2)c2ccccn2)CC1	-91	-5%	-116*	-1%
CCC1CN(CCNC(=O)c2cccc(N3CCCC3=O)c2)Cc2cc(OC)ccc2O1 (configuration not stated)	x	-2%	x	x
CCc1nc2c(OCc3ccccc3C)cccn2c1N(C)C(=O)C(C)C	-19	0%	-78*	3%
CS(=O)(=O)NCCCNc1ccc(Cl)cc1[N+](=O)[O-]	-3	-4%	-50*	0%
CCc1ccc(NC(=O)C(C)OC(=O)c2ccc(NS(=O)(=O)c3ccc(C)c([N+](=O)[O-])c3)cc2)cc1 (configuration not stated)	-22	-1%	-53*	3%
Cc1cnc(C=O)c2cccc([N+](=O)[O-])c12	-9	-5%	-77*	5%
Cn1ccc2c(N(Cc3ccccc3)Cc3ccccc3)cc3c(c21)C1CCC3C1 (configuration not stated)	-10	-2%	-56*	14%
CCC1Oc2ccc(C)cc2N(CC(=O)NCCCN2CCCC2)C1=O (configuration not stated)	-17	-1%	-68*	2%
COc1ccc(NC(=O)CN2CCC(C(=O)c3ccc(C)cc3)CC2)c(OC)c1	-19	-6%	-71*	0%
N=c1c(C(=O)NCc2ccco2)cc2c(=O)n3ccccc3nc2n1Cc1ccc(Cl)cc1	-13	-3%	u	2%
C=CCNCCCOc1ccc(Cl)cc1Br	-15	-1%	-67*	7%
Cc1ccccc1-c1n[nH]c(=S)o1	-6	-2%	-5	0%
O=C(NCCCOc1cccc(CN2CCCCC2)c1)c1ccc(Cl)c(Cl)c1	-38	-3%	-98*	6%
COc1cccc(-c2nc3c(c(C)nn3-c3ccccc3)c3cc(OC)c(OC)cc23)c1	13	2%	x	0%
Cc1ccccc1NC(=O)Nc1ccccn1	7	1%	4	29%
Cc1ccc(N2CCN(CC(O)COC3CCCCC3)CC2)cc1 (configuration not stated)	-13	-5%	-90*	1%
COc1ccc(CCNC(=O)c2ccc3c(c2)ncn3-c2ccc(C(C)C)cc2)cc1OC	3	-6%	x	0%
O=C(c1ccc2ccccc2c1)N1CCN(Cc2ccccc2)CC1	-18	4%	-86*	0%
CC(=O)Nc1ccc(OCCCN2CCC(C(O)(c3ccccc3)c3ccccc3)CC2)cc1	-12	x	-104*	5%
CCOC(=O)c1sc(N2N=C(C)/C(=C\c3ccc(OCC(=O)OC)cc3)C2=O)nc1C	3	6%	-70*	0%
Cc1ccccc1-n1nc(C)c2cc(C(=O)NCc3cccnc3)sc21	-50	-5%	-60*	0%
